In PubChem BioAssay (Tox21):
Values joined by “and” are separate entries in the source; they are usually repeats but may differ in a detail not shown here. Equal values may be shown once. Results filed as inconclusive are left out. Active and inactive are the calls of the source. Unless noted, calls come from the whole dose curve; as a rule, active = well fitted curve in the direction sought with a large enough effect in the repeat runs; inconclusive = weak or mixed curves; inactive = no such curve, though single readings can be large; an effect the other way counts as inactive or inconclusive.

Experiments:
[1] = qHTS assay to identify small molecule antagonists of the estrogen related receptor (ERR) signaling pathway from Tox21 library - cell viability counter screen (AID 1224834); note: nearly all actives have a fitted effect of over 30% in size; note: potency is the fitted concentration of half-maximal effect
Procedure, shortened: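 Compounds in DMSO were pinned onto ERR cells that had been incubated for 6 h, and the plates were held at 37 C for 17.5 h. CellTiter-Fluor reagent was then added and fluorescence was measured after 30 min.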

[2] = biological target: Luciferin 4-monooxygenase (Photinus pyralis) (UniProt P08659); experiment: qHTS assay to identify small molecule inhibitors of firefly luciferase (AID 1224835); note: nearly all actives have a fitted effect of over 25% in size; note: potency is the fitted concentration of half-maximal effect
Procedure, shortened: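 Quantitative HTS format; KM concentrations of both substrates. Purified P. pyralis FLuc activity quantified from luminescence images.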

[3] = qHTS assay to identify small molecule agonists of the constitutive androstane receptor (CAR) signaling pathway - cell viability counter screen (AID 1224836); note: nearly all actives have a fitted effect of over 45% in size; note: potency is the fitted concentration of half-maximal effect
Procedure, shortened: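 Multiplexed viability check: HepG2-CYP2B6-hCAR cells, 15-point compound dosing, 0.75 uM PK11195 final, 23 h at 37 C, CellTiter-Fluor fluorescence.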

[4] = qHTS assay to identify small molecule antagonists of the constitutive androstane receptor (CAR) signaling pathway - cell viability counter screen (AID 1224837); note: nearly all actives have a fitted effect of over 45% in size; note: potency is the fitted concentration of half-maximal effect
Procedure, shortened: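 Cells are seeded, rested 4 hr at 37 C/5% CO2, dosed with compound (15-point series) and 50 nM CITCO, incubated a further 23 hr, and then CellTiter-Fluor reagent is added before fluorescence is read. The line is HepG2 with stable hCAR and CYP2B6-2.2kb.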

[5] = biological target: Nuclear receptor subfamily 1 group I member 3 (Homo sapiens) (UniProt Q14994); experiment: qHTS assay to identify small molecule antagonists of the constitutive androstane receptor (CAR) signaling pathway (AID 1224838);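 note: HepG2 cells stably expressing hCAR with CYP2B6 luciferase reporter stimulated by CITCO; nearly all actives have a fitted effect of over 40% in size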; note: potency is the fitted concentration of half-maximal effect
Procedure, shortened: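 Luminescence from a CYP2B6-2.2kb promoter reporter in hCAR-expressing HepG2 cells reflects CAR signaling. Cells received compounds at 15 concentrations and 50 nM CITCO (final), then incubated 24 h at 37 C/5% CO2.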

[6] = biological target: Nuclear receptor subfamily 1 group I member 3 (Homo sapiens) (UniProt Q14994); experiment: qHTS assay to identify small molecule agonists of the constitutive androstane receptor (CAR) signaling pathway (AID 1224839);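 note: HepG2 cells stably carrying human CAR and a CYP2B6 luciferase reporter; nearly all actives have a fitted effect of over 15% in size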
Procedure, shortened: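 Using human hepatoma HepG2 cells engineered with hCAR and a CYP2B6-2.2kb reporter, 15-concentration compound series were incubated 24 h alongside PK11195 at 0.75 uM final, with luminescence quantified afterwards.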

[7] = qHTS assay to identify small molecule antagonists of the estrogen related receptor signaling pathway with the pleiotropic PPARgamma coactivator (PGC) from Tox21 10K library - cell viability counter screen (AID 1224840; active = well fitted cell-killing curve with a large enough effect in the repeat runs, not every such curve was filed as active; note: nearly all actives have a fitted effect of over 40% in size; note: potency is the fitted concentration of half-maximal effect)
Procedure, shortened: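 Cell viability is measured by CellTiter-Fluor fluorescence in PGC/ERR cells that receive compounds after a 6-hour attachment period and are then incubated 17.5 hours at 37 C.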

[8] = qHTS assay to identify small molecule antagonists of the estrogen related receptor signaling pathway with the pleiotropic PPARgamma coactivator (PGC) from Tox21 10K library (AID 1224841; call rule not given here; note: actives are mostly falling curves and most rising ones were filed inactive; nearly all actives have a fitted effect of over 50% in size; note: potency is the fitted concentration of half-maximal effect)
Procedure, shortened: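 Cells stably carrying the PGC/ERR reporter, seeded at 2,000 per well, received pin-transferred compounds 6 h post-plating. Exposure lasted 18 h at 37 C. Signal: One-Glo luminescence.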

[9] = qHTS assay to identify small molecule agonists of the estrogen related receptor signaling pathway with the pleiotropic PPARgamma coactivator (PGC) from Tox21 10K library (AID 1224842); note: nearly all actives have a fitted effect of over 15% in size
Procedure, shortened: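 PGC/ERR reporter cells (NTP line) were seeded 2,000 per well, rested 6 h at 37 C/5% CO2, then pin-dosed with compounds in DMSO for 18 h at 37 C; luciferase read by One-Glo luminescence after 30 min at room temperature.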

[10] = qHTS assay to identify small molecule agonists of the hypoxia (HIF-1) signaling pathway - cell viability counter screen (AID 1224844; calls by dose curve; note: nearly all actives have a fitted effect of over 50% in size)
Procedure, shortened: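 Viability counter screen: HRE-bla ME-180 cells plated 5 hrs before compound addition, treated 17 hrs at 37C and 5% CO2, then CellTiter-Glo added after the FRET reporter read; luminescence after 30 min.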

[11] = qHTS assay to identify small molecule agonists of H2AX (AID 1224845; active = well fitted activation curve with a large enough effect in the signal ratio in the repeat runs, not every such curve was filed as active; the % refers to the signal ratio)
Procedure, shortened: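 Wild-type CHO-K1 cells plated overnight, then exposed 3 hr at 37C to compounds at 15 concentrations (0.76% DMSO). Lysed, then HTRF anti-pH2AX(S139)-cryptate/anti-H2AX-d2 detection after 24 hr at room temperature; emissions 665 and 620 nm.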

[12] = qHTS assay to identify small molecule agonists of the hypoxia (HIF-1) signaling pathway (AID 1224846; active = well fitted activation curve with a large enough effect in the signal ratio in the repeat runs, not every such curve was filed as active; the % refers to the signal ratio)
Procedure, shortened: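 Agonist mode reporter screen. ME-180 cells stably expressing bla under HRE control received test compounds in DMSO for 17 hrs (37C, 5% CO2), and beta-lactamase activity was then detected with the CCF4-AM FRET substrate.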

[13] = qHTS RealTime-Glo MT Cell Viability Assay in HepG2 cells - 24 hour (AID 1224867); note: nearly all actives have a fitted effect of over 50% in size
Procedure, shortened: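 Viability was tracked continuously by NanoLuc luminescence from prosubstrate reduced by living HepG2 cells, at successive time points over 40 h of compound exposure. Cells with reagent were preincubated 5 h at 37 °C before compound addition.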

[14] = qHTS RealTime-Glo MT Cell Viability Assay in HEK293 cells - 32 hour (AID 1224868); note: top concentration of the series differs between compounds; nearly all actives have a fitted effect of over 50% in size
Procedure, shortened: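 Viability tracked continuously by luminescence as live cells reduce a prosubstrate for NanoLuc; HEK293 cells preincubated 5 h, compound-treated at 37 C, and read at 0, 8, 16, 24, 32 and 40 h.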

[15] = A CellTox Green Cytotoxicity Assay to monitor cytotoxicity in HEK293 cells - 0 hour (AID 1224869); note: nearly all actives have a fitted effect of over 50% in size
Procedure, shortened: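 Dead-cell fluorescence measured kinetically: asymmetric cyanine dye, HEK293, 600 cells/well, 5 h settle, 23 nL cpd/DMSO, 37 C, reads 0–40 h every 8 h.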

[16] = qHTS assay to identify small molecule agonists of the estrogen related receptor signaling pathway with the pleiotropic PPARgamma coactivator (PGC) (AID 1224823)
Procedure, shortened: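 Luminescence readout (One-Glo, 30 min RT) from PGC/ERR cell line treated 18 h at 37 C with pin-tool-delivered DMSO compound solutions; cells plated 6 h before dosing. Quantitative HTS format.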

[17] = biological target: Thyrotropin receptor (Homo sapiens) (UniProt P16473); experiment: qHTS assay to identify small molecule agonists of the thyroid stimulating hormone receptor (TSHR) signaling pathway (AID 1224843; calls by dose curve; note: nearly all actives have a fitted effect of over 45% in size; note: potency is the fitted concentration of half-maximal effect)
Procedure, shortened: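 Using 15 concentrations per compound in triplicate, cAMP production was monitored in TSHR-HEK293 cells after 30 min compound incubation at RT; HTRF reagents followed, with fluorescence intensity recorded after 1 h.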

[18] = qHTS assay to identify small molecule agonists of H2AX - cell viability counter screen (AID 1224847; calls by dose curve; note: nearly all actives have a fitted effect of over 30% in size; note: potency is the fitted concentration of half-maximal effect)
Procedure, shortened: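 After overnight plating of 1000 CHO-K1 cells per well, a 15-concentration compound series was applied for 3 hr at 37C. Luminescence from CellTiter-Glo, read following 30 min at room temperature, reflected cell viability.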

[19] = qHTS assay to identify small molecule antagonists of the estrogen related receptor (ERR) signaling pathway from Tox21 library (AID 1224848); note: nearly all actives have a fitted effect of over 50% in size; note: potency is the fitted concentration of half-maximal effect
Procedure, shortened: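 Tox21 10K compounds in DMSO tested for ERR pathway antagonism in NTP's ERR cell line; 18 h, 37 C exposure; ONE-Glo luminescence.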

[20] = qHTS assay to identify small molecule agonists of the estrogen related receptor (ERR) signaling pathway from Tox21 library (AID 1224849; calls by dose curve; note: nearly all actives have a fitted effect of over 15% in size); settings: ERR reporter cell line, ONE-Glo luciferase, 18 h; at 92.4 µM (top of the series) unless noted
Procedure, shortened: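 Quantitative HTS in agonist format: NTP ERR cell line, compounds transferred in DMSO after 6 h plating, 18 h incubation at 37 C, ONE-Glo luminescence endpoint.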
% is set by controls: 0 for no effect and ±100 for the full control effect.

Sequence of Thyrotropin receptor (Homo sapiens) (P16473 whole entry, looked up): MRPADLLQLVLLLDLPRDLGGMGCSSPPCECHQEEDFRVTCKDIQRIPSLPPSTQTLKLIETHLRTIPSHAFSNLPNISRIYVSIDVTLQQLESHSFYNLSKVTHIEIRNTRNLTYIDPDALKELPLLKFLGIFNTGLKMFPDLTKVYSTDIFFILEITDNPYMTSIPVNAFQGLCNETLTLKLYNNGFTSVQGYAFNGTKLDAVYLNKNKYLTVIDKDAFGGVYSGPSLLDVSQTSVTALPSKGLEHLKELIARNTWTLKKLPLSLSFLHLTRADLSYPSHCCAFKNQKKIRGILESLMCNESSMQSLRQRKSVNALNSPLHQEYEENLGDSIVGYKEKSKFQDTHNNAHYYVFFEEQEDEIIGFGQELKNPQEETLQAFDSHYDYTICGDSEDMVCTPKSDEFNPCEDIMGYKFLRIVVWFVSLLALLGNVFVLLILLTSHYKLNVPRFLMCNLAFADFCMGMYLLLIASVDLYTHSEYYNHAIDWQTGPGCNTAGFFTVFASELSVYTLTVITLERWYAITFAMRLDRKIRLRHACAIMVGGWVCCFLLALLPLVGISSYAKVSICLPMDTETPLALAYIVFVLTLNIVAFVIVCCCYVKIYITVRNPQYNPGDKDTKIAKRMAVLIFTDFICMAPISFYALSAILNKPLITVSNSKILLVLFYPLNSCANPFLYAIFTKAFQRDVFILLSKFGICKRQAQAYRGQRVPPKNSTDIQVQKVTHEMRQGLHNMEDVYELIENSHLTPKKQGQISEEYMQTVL
Sequence of Luciferin 4-monooxygenase (Photinus pyralis) (P08659 whole entry, looked up): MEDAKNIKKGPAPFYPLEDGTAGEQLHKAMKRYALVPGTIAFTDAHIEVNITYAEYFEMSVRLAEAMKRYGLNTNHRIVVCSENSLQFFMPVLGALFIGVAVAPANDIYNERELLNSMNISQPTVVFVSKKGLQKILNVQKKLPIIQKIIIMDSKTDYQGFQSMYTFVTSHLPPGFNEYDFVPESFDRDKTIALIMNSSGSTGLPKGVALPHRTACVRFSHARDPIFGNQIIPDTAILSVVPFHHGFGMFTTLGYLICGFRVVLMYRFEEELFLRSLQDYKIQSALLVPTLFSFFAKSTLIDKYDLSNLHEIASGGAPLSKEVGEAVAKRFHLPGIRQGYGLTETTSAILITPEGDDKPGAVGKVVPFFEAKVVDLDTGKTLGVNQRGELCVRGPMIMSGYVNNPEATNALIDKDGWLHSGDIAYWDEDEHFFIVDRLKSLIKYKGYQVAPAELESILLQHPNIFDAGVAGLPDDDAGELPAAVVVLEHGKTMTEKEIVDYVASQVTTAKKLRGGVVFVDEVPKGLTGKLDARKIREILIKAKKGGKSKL
Sequence of Nuclear receptor subfamily 1 group I member 3 (Homo sapiens) (Q14994 whole entry, looked up): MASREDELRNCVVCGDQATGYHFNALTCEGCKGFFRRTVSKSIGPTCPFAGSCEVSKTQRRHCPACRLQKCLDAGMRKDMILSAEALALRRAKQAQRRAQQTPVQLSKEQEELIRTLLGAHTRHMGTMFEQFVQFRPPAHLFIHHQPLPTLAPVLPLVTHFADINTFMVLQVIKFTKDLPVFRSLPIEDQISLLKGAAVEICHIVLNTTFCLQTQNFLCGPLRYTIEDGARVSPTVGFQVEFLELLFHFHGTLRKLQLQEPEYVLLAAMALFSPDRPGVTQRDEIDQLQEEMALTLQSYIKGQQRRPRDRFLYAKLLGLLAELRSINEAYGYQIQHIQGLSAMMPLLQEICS

COc1ccccc1Oc1c(NS(=O)(=O)c2ccc(C(C)(C)C)cc2)nc(-c2ncccn2)nc1OCCO
inactive: Potency [1] | Potency [2] | Potency [3] | Potency [4] | Potency [5] | Potency [6] | Potency [7] | Potency [8] | Potency [9] | Potency [10] | Potency [11] | outcome [12] | Potency [13] | Potency [14] | Potency [15]

CCOC(=O)C1=C(C)NC(C)=C(C(=O)OC)C1c1cccc(Cl)c1Cl (stereo not drawn)
inactive: outcome [16] | Potency [1] | Potency [2] | Potency [3] | Potency [4] | Potency [5] | Potency [6] | Potency [7] | Potency [8] | Potency [9] | Potency [17] | Potency [10] | Potency [11] | outcome [12] | Potency [18]

O=C(O)c1ccc(OCCCOc2ccc(C(=O)O)cc2)cc1
inactive: Potency [1] | Potency [2] | Potency [3] | Potency [4] | Potency [5] | Potency [6] | Potency [7] | Potency [8] | Potency [9] | Potency [11] | outcome [12] | Potency [18] | Potency [19] | activity change, positive = activation [20] 7.07% [at 42.5 µM] | Potency [13] | Potency [14] | Potency [15]

C=C/C(C)=C/C/C=C(\C)CCC=C(C)C
inactive: Potency [1] | Potency [2] | Potency [3] | Potency [4] | Potency [5] | Potency [6] | Potency [7] | Potency [8] | Potency [9] | Potency [11] | outcome [12] | Potency [18] | activity change, positive = activation [20] -20.3% | Potency [13] | Potency [14] | Potency [15]

CC1=C(Br)C(=O)C(Br)=C/C1=C(/c1ccccc1S(=O)(=O)O)c1cc(Br)c(O)c(Br)c1C
active: Potency [1] 18.6 µM | Potency [2] 19.2 µM | Potency [3] 18.6 µM | Potency [4] 33 µM | Potency [5] 18.6 µM | Potency [7] 18.6 µM | Potency [8] 16.5 µM | Potency [18] 21.7 µM | Potency [19] 18.6 µM
inactive: Potency [6] | Potency [9] | outcome [12] | Potency [13] | Potency [14] | Potency [15]

CC(C)=CCC/C(C)=C/CC/C(C)=C/CCC(=O)OC/C=C(\C)CCC=C(C)C
inactive: Potency [1] | Potency [2] | Potency [3] | Potency [4] | Potency [5] | Potency [6] | Potency [7] | Potency [8] | Potency [9] | Potency [11] | outcome [12] | Potency [19] | activity change, positive = activation [20] -0.27% [at 42.5 µM] | Potency [13] | Potency [14] | Potency [15]

C[C@@]12CCC[C@H]1[C@@H]1CC[C@H]3C[C@@H](O)CC[C@]3(C)[C@H]1CC2
inactive: Potency [1] | Potency [2] | Potency [3] | Potency [4] | Potency [5] | Potency [6] | Potency [7] | Potency [8] | Potency [9] | Potency [17] | Potency [10] | Potency [11] | outcome [12] | Potency [19] | activity change, positive = activation [20] -6.1% [at 42.5 µM] | Potency [13] | Potency [14] | Potency [15]

CCC(C)(C)OC
inactive: Potency [1] | Potency [2] | Potency [3] | Potency [4] | Potency [5] | Potency [6] | Potency [7] | Potency [8] | Potency [9] | Potency [17] | Potency [11] | Potency [19] | activity change, positive = activation [20] -8.72% | Potency [13] | Potency [14]

O=C(O)CCc1nc(-c2ccccc2)c(-c2ccccc2)o1
inactive: outcome [16] | Potency [1] | Potency [2] | Potency [3] | Potency [4] | Potency [5] | Potency [6] | Potency [7] | Potency [8] | Potency [9] | Potency [17] | Potency [10] | Potency [11] | Potency [18] | Potency [19] | activity change, positive = activation [20] -3.38% [at 42.5 µM] | Potency [13] | Potency [14] | Potency [15]

CCCCCCNC(=O)n1cc(F)c(=O)[nH]c1=O
inactive: Potency [1] | Potency [2] | Potency [3] | Potency [4] | Potency [6] | Potency [7] | Potency [8] | Potency [9] | Potency [17] | Potency [10] | outcome [12] | Potency [18] | Potency [19] | Potency [13] | Potency [14] | Potency [15]
active: Potency [5] 2.11 µM

O=C(O)CCCCCCCCCCCBr
inactive: Potency [1] | Potency [3] | Potency [4] | Potency [5] | Potency [6] | Potency [7] | Potency [8] | Potency [9] | Potency [11] | outcome [12] | Potency [18] | Potency [19] | Potency [13] | Potency [14] | Potency [15]
active: Potency [2] 56.6 µM

CN1C(=O)OC(C)(C)C1=O
inactive: Potency [1] | Potency [2] | Potency [3] | Potency [4] | Potency [5] | Potency [6] | Potency [7] | Potency [8] | Potency [9] | Potency [10] | Potency [11] | Potency [18] | Potency [19] | activity change, positive = activation [20] 4.82% | Potency [13] | Potency [14]

C/C=C/C=C/C=O
inactive: Potency [1] | Potency [2] | Potency [3] | Potency [4] | Potency [5] | Potency [6] | Potency [7] | Potency [8] | Potency [9] | Potency [11] | outcome [12] | Potency [18] | Potency [19] | activity change, positive = activation [20] 4.86% | Potency [13]

C[C@@H]1CC(=O)NN=C1c1ccc(NN=C(C#N)C#N)cc1
active: Potency [1] 18.8 µM and 13.3 µM | Potency [2] 5.49 µM and 9.77 µM | Potency [3] 11.9 µM | Potency [4] 11.9 µM | Potency [5] 21.1 µM | Potency [7] 26.6 µM and 23.7 µM | Potency [8] 4.73 µM | Potency [17] 0.841 µM | Potency [19] 13.3 µM
inactive: Potency [6] | Potency [9] | Potency [10] | activity change, positive = activation [20] -30.7% [at 42.5 µM] and -38.2% [at 42.5 µM]
